FBPA Giardia inh: inhibitors of Giardia lamblia fructose-1,6-bisphosphate aldolase; hit rate 0.71% among 290,000; AID 2451; purified Giardia FBPA; Potency, µM (series often up to 59.6 µM), inactives show at the highest dose activity, negative = inhibition, actives largely listed as inhibitors; further: potency means the concentration at half of the fitted maximal effect; nearly all actives have a fitted effect of over 55% in size
Target sequence (A8B2U2 whole entry, looked up): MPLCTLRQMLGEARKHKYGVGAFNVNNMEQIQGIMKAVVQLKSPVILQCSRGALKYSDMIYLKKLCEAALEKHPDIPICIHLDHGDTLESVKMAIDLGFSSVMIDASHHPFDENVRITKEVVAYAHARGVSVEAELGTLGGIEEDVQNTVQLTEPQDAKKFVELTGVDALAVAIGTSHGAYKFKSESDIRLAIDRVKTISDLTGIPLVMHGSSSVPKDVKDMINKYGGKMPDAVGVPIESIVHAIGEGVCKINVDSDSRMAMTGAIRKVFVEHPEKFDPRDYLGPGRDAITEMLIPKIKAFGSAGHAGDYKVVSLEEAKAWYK
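Giardia FBPA (40 nM reagent) was preincubated 10 min at RT with compound (up to 57.5 uM final), then substrate plus GAPDH/TPI/NAD/arsenate coupling system with diaphorase/resazurin was added; resorufin fluorescence (525/598 nm) was read after 20 min.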
Pf growth 96h: inhibits malaria parasite growth, 96 h; P. falciparum luciferase reporter growth, 96 h; Potency, µM (titrated, usually from 28.7 µM), without a hit: top-dose activity change, negative = inhibition, most hits filed as inhibitors; hit rate 6.9% among 320,000; AID 504834; further: potency means the concentration at half of the fitted maximal effect
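P. falciparum expressing integrated firefly luciferase, in erythrocytes at 2% hematocrit, 0.05% parasitemia, incubated with compounds 96 h at 37 C, 5% CO2. Growth inhibition read as loss of luminescence; two-generation exposure targets delayed-death apicoplast inhibitors.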
Sm TGR inh: inhibitors of Schistosoma mansoni thioredoxin glutathione reductase; hit rate 3% among 360,000; Q962Y6; purified TGR, DTNB reduction, TNB absorbance 405 nm; AID 485364; Potency, µM (titrated, usually from 114 µM), inactives show top-dose activity change, negative = inhibition, usual class: inhibitors; further: potency means the concentration at half of the fitted maximal effect; nearly all actives have a fitted effect of over 60% in size
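First, TGR (20 nM dispensed) and NADPH were mixed with compound. Second, a 15 min room-temperature incubation followed. Third, further NADPH and then DTNB were added to start the reaction. Finally, TNB absorbance was monitored kinetically.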
Pf growth 48h: inhibits P. falciparum growth in the first generation, 48 h; P. falciparum luciferase growth in erythrocytes, 48 h; Potency, µM (doses to about 28.7 µM), for inactives: top-dose activity change, negative = inhibition, most hits filed as inhibitors; hit rate 5.9% among 310,000; further: potency means the concentration at half of the fitted maximal effect
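In quantitative HTS format, infected erythrocytes bearing luciferase-reporter parasites were treated for a single generation at 37 C. Luminescence after adding detection reagent served as the growth measure.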
HCMV antiviral: human cytomegalovirus inhibition | HFF cells, HCMV-luciferase reporter, 72 h; hits give low values | hit rate 4.5% among 410,000 | activity change, negative = inhibition, % at 57.5 µM; in the data active means activity change below about -60%; inconclusive means no clear call, values can overlap the other calls; inactive means above about -39%
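Cell-based, HFFs, 1000 cells/well, 16 h 37C; cpds in DMSO + HCMV-luc, MOI 1 PFU/cell; 72 h 37C; OneGlo luminescence after 5 min RT; norm. to buffer vs Salinomycin 10uM.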
Active calls of the source: *; ? = inconclusive; . = not tested or not shown; [ ] = dose if it differs, or a comment. The list is not random: actives were taken first. Their share in the collection is about 14%. Unless noted, the call rests on the fitted dose curve; in most records, active means well fitted curve in the direction sought with a large enough effect; inconclusive means small, poorly fitted or top-dose-only effect, or another doubt; inactive means no such curve, though single readings can be large; an effect the other way counts as inactive or inconclusive. On the % scale 0 is the no-effect control and ±100 the full control effect.

SMILES	FBPA Giardia inh	Pf growth 96h	Sm TGR inh	Pf growth 48h	HCMV antiviral
COc1ccc(CC(=O)Nc2cc(S(=O)(=O)N3CCCCC3)ccc2OC(C)C)cc1OC	.	.	.	.	-11
O=C1CCCC2=C1C(c1ccccc1)CC(=O)N2c1ccc(F)cc1F (centres undefined)	6%	90%	5%	?	-21
Cc1ccc(C)c(N(CC(=O)NC(C)C)C(=O)CCC(=O)Nc2ccccn2)c1	10%	-29%	13%	-12%	18
Cc1noc(C)c1S(=O)(=O)N1CCC(C(=O)N2CCN(Cc3ccc4c(c3)OCO4)CC2)CC1	2%	5.9µM*	-17%	?	-20
COc1ccc(/C=C(\NC(=O)c2ccccc2)C(=O)NCC2CCCO2)cc1 (centres undefined)	5%	-25%	66%	-7%	19
O=C(N/N=C/c1sc(=O)n(Cc2ccc(Br)cc2)c1Cl)c1ccco1	.	2.6µM*	45µM*	3.7µM*	-92*
COc1ccccc1N1C(C)=CC(=C(C#N)c2nc3ccccc3s2)C=C1C	-13%	?	0%	9.3µM*	-3
O=C1N/C(=N\c2ccccn2)SC1Cc1ccccc1Cl (centres undefined)	-6%	?	8%	?	-12
Cc1ccc2nc(N(Cc3cccnc3)C(=O)c3ccco3)sc2c1	.	.	4%	.	-6
COc1cccc2sc(N(Cc3cccnc3)C(=O)c3ccc4c(c3)OCCO4)nc12	.	.	1%	.	?
O=C(Nc1cccnc1)c1ccc(Cl)c(S(=O)(=O)N2CCc3ccccc32)c1	-4%	3.7µM*	2%	2.6µM*	?
O=C(O)CCCN1C(=O)/C(=C\c2ccc(-c3nc4ccccc4s3)o2)SC1=S	?	?	35µM*	?	?
O=C(N/N=C/c1cc2c(c([N+](=O)[O-])c1)OCO2)c1ccncc1	-3%	2.3µM*	-20%	75%	3
O=C1c2ccccc2C(Nc2ccc(F)c(Cl)c2)N1Cc1ccco1 (centres undefined)	-16%	-28%	13µM*	?	-36
CC(C)(C)NC(=O)C(c1cccs1)N(CC1CCCO1)C(=O)Cn1nnc(-c2cccs2)n1 (centres undefined)	3%	.	-16%	?	-26
O=C(CCC1CCCC1)N[C@@H](Cc1ccc(O)cc1)C(=O)O	16%	0%	27%	53%	7
Cn1c(-c2ccccc2O)cc2ccccc21	-8%	5.2µM*	1%	3.7µM*	11
CCOC(=O)c1cnc2ccc(C)cc2c1NCCN1CCOCC1	3%	14%	?	12µM*	37
COc1ccccc1S(=O)(=O)Nc1cccc(S(=O)(=O)N2CCCC2)c1	.	.	.	.	65
CCN(c1ccc(OC)cc1)S(=O)(=O)c1ccc(-c2ccc(=O)[nH]n2)o1	.	26%	3%	8%	-64*
COc1ccc(NCN2C(=O)C3C4C=CC(C4)C3C2=O)cc1 (centres undefined)	-20%	10µM*	11%	1%	-29
CC(C)N1CCC(C)(C(=O)Nc2ccc(Cl)c(Cl)c2)C1 (centres undefined)	.	.	.	.	9
Clc1ccc(OCc2nnc(SCc3nc4ccccc4[nH]3)n2Cc2ccco2)cc1	11%	-16%[5.75 µM]	?	?	-80*
CCOc1ccc(NCC(=O)Nc2ccc(Cl)cc2C)cc1	-25%	?	-19%	?	15
Cc1cc(C=C2C(=O)N(C)C(=O)N(C)C2=O)c(C)n1-c1ccccc1	1%	?	-6%	15%	-3
SMILES	FBPA Giardia inh	Pf growth 96h	Sm TGR inh	Pf growth 48h	HCMV antiviral
CC1=C(C(=O)OCc2ccccc2)C(c2ccc(-c3ccccc3)cc2)NC(=O)N1CCCCCC(=O)O (centres undefined)	16%	?	-14%	-24%	13
Cc1ccc(C(=O)Nc2ccccc2N2CCCCC2)o1	.	3%	-20%	2%	-61*
CNc1ccc2oc(C[C@H]3O[C@@]4(CC[C@H]3C)O[C@H]([C@H](C)C(=O)c3ccc[nH]3)[C@H](C)C[C@H]4C)nc2c1C(=O)O	?	0.41µM*	-11%	0.93µM*	-100*
COC(=O)/C=C/[C@H]1CCCN1c1ccc(OC)cc1	.	.	.	.	-14
CCN(c1cccc(C)c1)C1C(=O)c2ccccc2N1C(C)=O (centres undefined)	?	?	22µM*	?	28
O=C1c2ccsc2SCCN1Cc1c(Cl)cccc1Cl	3%	6.6µM*	0%	.	-27
O=C(CSc1ncccc1-c1nc2ccccc2[nH]1)NCc1ccco1	-26%	1%[5.75 µM]	13µM*	37%	58
Cc1ccc(CN2CCSc3ccc(C(=O)NCCCN4CCN(C)CC4)cc32)cc1	.	?	-14%	15µM*	-31
O=C(Nc1ccc(Cc2ccncc2)cc1)c1ccc(S(=O)(=O)N2CCOCC2)cc1	-1%	36%	4%	?	-73*
CCn1cc(C(=O)NCc2ccccc2)c(=O)c2cc(S(=O)(=O)N3CCCCCC3)ccc21	.	.	1%	.	-37
O=C(NCC1OCCc2ccccc21)c1ccco1 (centres undefined)	-22%	132%	32µM*	-5%	-7
N#Cc1cccc(NC(=O)Cn2cnc(S(=O)(=O)N3CCc4ccccc43)c2)c1	.	4.7µM*	6%	-25%	.
CN(C)c1ccc(CNC(=O)C2COc3ccccc3C2)cc1 (centres undefined)	.	.	4%	.	25
Cc1ccccc1N1CCN(C(=O)c2cc(C3CC3)nn2-c2ccccc2)CC1	.	?	-19%	?	0
COCc1ccc(C(=O)N2CCCC(C(=O)c3ccc(SC)cc3)C2)s1 (centres undefined)	9%	?	0%	-6%	-87*
COc1cccc(C(c2sc3nc(-c4ccco4)nn3c2O)N2CCOCC2)c1 (centres undefined)	.	.	3%	.	-3
O=c1c(-c2ccc(F)cc2)nc2cnc(N3CCOCC3)nc2n1CCc1ccccc1	0%	.	.	.	.
CCCCN(C)C(=O)C1CCCN(S(=O)(=O)c2ccc3c(c2)CC(C)N3C(=O)C2CC2)C1 (centres undefined)	7%	13µM*	7%	?	-40
Cc1ccc(C(=O)Nc2cccc(C(=O)NC3CCCCC3)c2)cc1	.	.	.	.	22
NS(=O)(=O)c1ccc(NC(=S)NC(=O)C2CCCC2)cc1	.	1.9µM*	?	-13%	-11
COc1cccc(C(=O)Nn2cnnc2)c1OC	2%	2.1µM*	5%	8%	26
Cc1ccc(C2=NOC(=O)/C2=C\c2ccccc2)cc1	.	.	.	.	8
CCCSc1nnc(CNC(=O)C23CC4CC(CC(C4)C2)C3)n1Cc1ccccc1	2%	?	-10%	13µM*	-32

Screening data deposited in PubChem BioAssay by National Center for Advancing Translational Sciences (NCATS).
